# Source: ChEMBL document CHEMBL1961873, “Compounds: GSK PKIS; Assays: Nanosyn kinase panel” (2012)
# Assays:
# [1] = target: Sphingosine kinase 1 (Homo sapiens) (UniProt Q9NYA1); conditions: at 1 µM;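 note: mean SPHK1 inhibition value reported from the GSK PKIS kinase panel screen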
# [2] = target: T1, Sphingosine kinase 2 (Homo sapiens) (UniProt Q9NRA0); conditions: at 0.1 µM
# T1 sequence (whole entry): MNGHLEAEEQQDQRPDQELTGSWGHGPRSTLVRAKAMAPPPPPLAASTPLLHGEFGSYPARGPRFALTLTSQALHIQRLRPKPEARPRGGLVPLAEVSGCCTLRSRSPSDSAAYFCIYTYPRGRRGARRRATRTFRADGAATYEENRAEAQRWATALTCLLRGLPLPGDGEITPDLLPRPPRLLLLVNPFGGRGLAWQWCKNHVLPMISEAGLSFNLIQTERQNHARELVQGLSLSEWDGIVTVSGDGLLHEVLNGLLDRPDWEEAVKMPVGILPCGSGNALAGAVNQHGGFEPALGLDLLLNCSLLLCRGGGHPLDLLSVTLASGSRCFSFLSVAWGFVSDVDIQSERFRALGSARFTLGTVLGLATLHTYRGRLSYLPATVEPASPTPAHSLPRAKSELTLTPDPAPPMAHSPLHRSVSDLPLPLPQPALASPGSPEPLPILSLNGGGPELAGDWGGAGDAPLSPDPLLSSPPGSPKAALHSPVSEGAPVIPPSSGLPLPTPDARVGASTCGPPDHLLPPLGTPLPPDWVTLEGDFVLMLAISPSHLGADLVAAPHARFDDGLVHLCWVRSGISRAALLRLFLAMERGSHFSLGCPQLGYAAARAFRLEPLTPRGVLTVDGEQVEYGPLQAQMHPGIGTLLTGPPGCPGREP
# [3] = target: T1, Sphingosine kinase 2 (Homo sapiens); conditions: at 1 µM
# [4] = target: Casein kinase II subunit alpha (Homo sapiens) (UniProt P68400); conditions: at 0.1 µM
# [5] = target: Casein kinase II subunit alpha (Homo sapiens) (UniProt P68400); conditions: at 1 µM
# [6] = target: T2, Inhibitor of nuclear factor kappa-B kinase subunit alpha (Homo sapiens) (UniProt O15111); conditions: at 0.1 µM
# T2 sequence (whole entry): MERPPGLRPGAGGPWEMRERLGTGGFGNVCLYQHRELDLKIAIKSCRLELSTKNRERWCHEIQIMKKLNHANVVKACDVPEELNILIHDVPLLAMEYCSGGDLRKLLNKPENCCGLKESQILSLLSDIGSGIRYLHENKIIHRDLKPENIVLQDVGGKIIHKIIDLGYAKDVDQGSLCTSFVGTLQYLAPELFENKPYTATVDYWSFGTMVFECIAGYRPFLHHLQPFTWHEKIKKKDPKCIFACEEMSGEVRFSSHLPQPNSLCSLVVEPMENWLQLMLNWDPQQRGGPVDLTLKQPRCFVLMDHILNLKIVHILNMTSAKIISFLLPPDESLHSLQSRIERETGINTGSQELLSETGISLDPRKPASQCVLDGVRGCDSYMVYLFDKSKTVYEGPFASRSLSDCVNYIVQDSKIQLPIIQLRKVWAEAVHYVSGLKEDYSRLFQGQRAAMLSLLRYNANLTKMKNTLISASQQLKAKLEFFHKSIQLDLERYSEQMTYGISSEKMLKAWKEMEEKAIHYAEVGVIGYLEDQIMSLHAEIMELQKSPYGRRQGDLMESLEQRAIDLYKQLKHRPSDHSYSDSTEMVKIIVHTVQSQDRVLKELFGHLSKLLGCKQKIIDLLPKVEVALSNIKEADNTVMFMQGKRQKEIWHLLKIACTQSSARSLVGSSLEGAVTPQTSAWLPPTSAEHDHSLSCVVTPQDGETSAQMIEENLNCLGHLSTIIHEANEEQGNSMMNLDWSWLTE
# [7] = target: T2, Inhibitor of nuclear factor kappa-B kinase subunit alpha (Homo sapiens); conditions: at 1 µM
# [8] = target: T3, Inhibitor of nuclear factor kappa-B kinase subunit beta (Homo sapiens) (UniProt O14920); conditions: at 0.1 µM
# T3 sequence (whole entry): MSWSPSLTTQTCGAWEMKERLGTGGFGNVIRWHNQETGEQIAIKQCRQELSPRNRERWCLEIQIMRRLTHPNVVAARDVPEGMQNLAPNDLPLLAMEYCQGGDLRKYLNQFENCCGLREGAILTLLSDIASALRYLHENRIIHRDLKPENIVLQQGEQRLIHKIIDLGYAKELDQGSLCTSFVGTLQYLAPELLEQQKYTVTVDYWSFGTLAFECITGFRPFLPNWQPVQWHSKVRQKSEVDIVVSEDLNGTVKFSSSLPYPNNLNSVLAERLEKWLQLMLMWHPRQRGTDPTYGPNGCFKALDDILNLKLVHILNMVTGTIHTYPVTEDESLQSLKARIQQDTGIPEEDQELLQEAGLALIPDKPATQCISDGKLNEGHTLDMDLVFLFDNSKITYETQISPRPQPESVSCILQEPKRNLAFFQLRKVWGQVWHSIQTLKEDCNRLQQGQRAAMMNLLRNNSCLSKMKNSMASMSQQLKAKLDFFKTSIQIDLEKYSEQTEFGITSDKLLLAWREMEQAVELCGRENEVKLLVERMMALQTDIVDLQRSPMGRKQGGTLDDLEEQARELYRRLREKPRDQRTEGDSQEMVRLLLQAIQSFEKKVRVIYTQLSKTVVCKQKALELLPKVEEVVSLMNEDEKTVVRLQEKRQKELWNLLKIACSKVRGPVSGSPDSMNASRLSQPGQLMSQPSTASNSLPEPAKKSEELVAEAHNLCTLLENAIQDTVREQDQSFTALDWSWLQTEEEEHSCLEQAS
# [9] = target: T3, Inhibitor of nuclear factor kappa-B kinase subunit beta (Homo sapiens); conditions: at 1 µM
# [10] = target: T4, Inhibitor of nuclear factor kappa-B kinase subunit epsilon (Homo sapiens) (UniProt Q14164); conditions: at 0.1 µM
# T4 sequence (whole entry): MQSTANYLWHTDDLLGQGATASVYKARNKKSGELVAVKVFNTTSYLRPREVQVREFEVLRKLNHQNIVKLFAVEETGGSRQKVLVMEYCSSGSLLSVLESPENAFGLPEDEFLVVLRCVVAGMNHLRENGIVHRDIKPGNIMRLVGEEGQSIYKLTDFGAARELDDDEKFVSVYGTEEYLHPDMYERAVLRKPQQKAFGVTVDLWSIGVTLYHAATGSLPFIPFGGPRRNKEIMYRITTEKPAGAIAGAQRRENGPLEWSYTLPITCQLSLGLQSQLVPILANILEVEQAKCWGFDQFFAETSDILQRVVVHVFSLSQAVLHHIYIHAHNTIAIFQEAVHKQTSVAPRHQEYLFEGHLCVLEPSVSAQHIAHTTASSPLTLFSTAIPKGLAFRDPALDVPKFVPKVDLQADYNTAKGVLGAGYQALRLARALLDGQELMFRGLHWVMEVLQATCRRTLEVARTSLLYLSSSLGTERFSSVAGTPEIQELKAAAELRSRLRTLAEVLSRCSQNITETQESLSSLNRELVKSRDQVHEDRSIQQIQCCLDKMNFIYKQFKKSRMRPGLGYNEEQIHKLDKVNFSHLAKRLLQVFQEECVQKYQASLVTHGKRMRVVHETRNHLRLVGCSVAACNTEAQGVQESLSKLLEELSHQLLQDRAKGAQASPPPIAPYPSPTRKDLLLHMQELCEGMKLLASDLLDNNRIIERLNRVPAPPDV
# [11] = target: T4, Inhibitor of nuclear factor kappa-B kinase subunit epsilon (Homo sapiens); conditions: at 1 µM
# [12] = target: T5, Serine/threonine-protein kinase Nek1 (Homo sapiens) (UniProt Q96PY6); conditions: at 0.1 µM
# T5 sequence (whole entry): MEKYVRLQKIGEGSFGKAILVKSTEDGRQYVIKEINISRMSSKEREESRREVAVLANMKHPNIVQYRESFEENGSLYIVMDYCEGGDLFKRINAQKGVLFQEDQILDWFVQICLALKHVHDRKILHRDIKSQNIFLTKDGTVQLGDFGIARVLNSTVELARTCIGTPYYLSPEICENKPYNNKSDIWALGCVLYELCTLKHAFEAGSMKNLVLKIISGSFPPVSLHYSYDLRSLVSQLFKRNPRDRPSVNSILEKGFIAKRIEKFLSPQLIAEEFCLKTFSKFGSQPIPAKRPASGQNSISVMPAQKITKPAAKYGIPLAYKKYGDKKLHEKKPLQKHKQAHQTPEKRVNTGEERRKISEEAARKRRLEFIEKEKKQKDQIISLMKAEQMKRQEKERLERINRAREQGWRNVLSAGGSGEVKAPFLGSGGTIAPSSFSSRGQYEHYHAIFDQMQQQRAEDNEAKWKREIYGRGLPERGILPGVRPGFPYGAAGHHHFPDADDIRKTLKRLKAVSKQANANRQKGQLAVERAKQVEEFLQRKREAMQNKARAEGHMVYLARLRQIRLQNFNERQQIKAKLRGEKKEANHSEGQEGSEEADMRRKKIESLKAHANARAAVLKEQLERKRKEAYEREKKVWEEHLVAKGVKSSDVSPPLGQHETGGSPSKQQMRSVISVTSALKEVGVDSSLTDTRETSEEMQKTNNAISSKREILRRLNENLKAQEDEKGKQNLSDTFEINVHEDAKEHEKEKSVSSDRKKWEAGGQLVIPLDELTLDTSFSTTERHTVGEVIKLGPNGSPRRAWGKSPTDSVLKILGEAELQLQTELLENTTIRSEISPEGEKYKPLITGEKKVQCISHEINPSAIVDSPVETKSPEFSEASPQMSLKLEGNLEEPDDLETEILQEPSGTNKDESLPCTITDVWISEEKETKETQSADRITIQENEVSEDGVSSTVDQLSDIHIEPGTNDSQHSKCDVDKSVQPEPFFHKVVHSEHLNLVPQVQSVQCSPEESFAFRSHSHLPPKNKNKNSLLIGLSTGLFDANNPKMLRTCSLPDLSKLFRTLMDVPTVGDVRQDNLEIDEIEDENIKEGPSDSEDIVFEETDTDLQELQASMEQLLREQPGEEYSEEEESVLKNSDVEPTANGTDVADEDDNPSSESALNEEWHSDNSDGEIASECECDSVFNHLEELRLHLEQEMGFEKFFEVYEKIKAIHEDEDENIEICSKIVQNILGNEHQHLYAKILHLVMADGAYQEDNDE
# [13] = target: T5, Serine/threonine-protein kinase Nek1 (Homo sapiens); conditions: at 1 µM
# [14] = target: T6, Serine/threonine-protein kinase Nek2 (Homo sapiens) (UniProt P51955); conditions: at 0.1 µM
# T6 sequence (whole entry): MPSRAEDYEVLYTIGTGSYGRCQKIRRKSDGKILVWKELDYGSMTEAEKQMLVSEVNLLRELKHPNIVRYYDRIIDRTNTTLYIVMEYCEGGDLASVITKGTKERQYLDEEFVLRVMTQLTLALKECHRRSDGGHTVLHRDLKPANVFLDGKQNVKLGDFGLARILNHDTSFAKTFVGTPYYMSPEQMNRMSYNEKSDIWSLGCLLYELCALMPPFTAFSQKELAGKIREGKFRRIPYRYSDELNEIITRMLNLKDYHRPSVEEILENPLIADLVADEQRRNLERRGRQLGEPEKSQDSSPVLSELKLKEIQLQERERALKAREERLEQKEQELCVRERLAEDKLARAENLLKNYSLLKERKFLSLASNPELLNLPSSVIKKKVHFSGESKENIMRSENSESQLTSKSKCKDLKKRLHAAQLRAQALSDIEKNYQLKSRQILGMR
# [15] = target: T6, Serine/threonine-protein kinase Nek2 (Homo sapiens); conditions: at 1 µM
# [16] = target: Serine/threonine-protein kinase Nek6 (Homo sapiens) (UniProt Q9HC98); conditions: at 0.1 µM
# [17] = target: Serine/threonine-protein kinase Nek6 (Homo sapiens) (UniProt Q9HC98); conditions: at 1 µM
# [18] = target: Serine/threonine-protein kinase Nek7 (Homo sapiens) (UniProt Q8TDX7); conditions: at 0.1 µM
# [19] = target: Serine/threonine-protein kinase Nek7 (Homo sapiens) (UniProt Q8TDX7); conditions: at 1 µM
# [20] = target: T7, Serine/threonine-protein kinase Nek9 (Homo sapiens) (UniProt Q8TD19); conditions: at 0.1 µM;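 note: reported value is the mean percent inhibition of NEK9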
# T7 sequence (whole entry): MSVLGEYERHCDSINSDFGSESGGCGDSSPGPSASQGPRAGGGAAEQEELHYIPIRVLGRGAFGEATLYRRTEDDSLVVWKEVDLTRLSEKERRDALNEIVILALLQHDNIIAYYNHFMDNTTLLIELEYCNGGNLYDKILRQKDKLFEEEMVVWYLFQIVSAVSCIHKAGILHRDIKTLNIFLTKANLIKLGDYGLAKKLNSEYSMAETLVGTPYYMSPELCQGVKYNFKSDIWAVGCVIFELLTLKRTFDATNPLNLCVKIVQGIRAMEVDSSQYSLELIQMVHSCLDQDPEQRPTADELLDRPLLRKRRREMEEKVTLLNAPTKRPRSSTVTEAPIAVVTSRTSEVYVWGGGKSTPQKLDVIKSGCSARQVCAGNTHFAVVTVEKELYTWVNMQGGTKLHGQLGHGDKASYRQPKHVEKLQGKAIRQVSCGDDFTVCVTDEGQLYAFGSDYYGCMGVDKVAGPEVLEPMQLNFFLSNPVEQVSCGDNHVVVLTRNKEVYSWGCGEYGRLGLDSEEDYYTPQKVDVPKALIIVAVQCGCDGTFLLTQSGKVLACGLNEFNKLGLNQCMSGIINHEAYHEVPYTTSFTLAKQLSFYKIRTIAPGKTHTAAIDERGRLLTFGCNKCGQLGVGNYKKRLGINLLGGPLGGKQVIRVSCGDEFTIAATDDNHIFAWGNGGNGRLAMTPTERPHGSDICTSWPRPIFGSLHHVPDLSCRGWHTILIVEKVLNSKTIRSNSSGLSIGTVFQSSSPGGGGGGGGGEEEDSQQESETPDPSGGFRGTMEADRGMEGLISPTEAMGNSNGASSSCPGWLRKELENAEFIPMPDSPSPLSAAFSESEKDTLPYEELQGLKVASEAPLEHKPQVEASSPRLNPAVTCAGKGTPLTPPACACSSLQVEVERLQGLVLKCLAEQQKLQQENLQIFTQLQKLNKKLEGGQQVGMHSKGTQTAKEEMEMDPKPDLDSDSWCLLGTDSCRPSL
# Sequence of Serine/threonine-protein kinase Nek7 (Homo sapiens) (Q8TDX7 whole entry, looked up): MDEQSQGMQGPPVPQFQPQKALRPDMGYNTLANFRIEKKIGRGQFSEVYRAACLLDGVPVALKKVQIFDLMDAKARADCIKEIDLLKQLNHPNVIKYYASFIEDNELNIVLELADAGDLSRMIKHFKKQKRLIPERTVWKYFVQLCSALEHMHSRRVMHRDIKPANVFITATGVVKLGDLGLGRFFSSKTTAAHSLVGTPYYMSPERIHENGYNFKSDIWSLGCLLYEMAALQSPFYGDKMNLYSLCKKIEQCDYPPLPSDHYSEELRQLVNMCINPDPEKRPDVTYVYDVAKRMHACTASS
# Sequence of Casein kinase II subunit alpha (Homo sapiens) (P68400 whole entry, looked up): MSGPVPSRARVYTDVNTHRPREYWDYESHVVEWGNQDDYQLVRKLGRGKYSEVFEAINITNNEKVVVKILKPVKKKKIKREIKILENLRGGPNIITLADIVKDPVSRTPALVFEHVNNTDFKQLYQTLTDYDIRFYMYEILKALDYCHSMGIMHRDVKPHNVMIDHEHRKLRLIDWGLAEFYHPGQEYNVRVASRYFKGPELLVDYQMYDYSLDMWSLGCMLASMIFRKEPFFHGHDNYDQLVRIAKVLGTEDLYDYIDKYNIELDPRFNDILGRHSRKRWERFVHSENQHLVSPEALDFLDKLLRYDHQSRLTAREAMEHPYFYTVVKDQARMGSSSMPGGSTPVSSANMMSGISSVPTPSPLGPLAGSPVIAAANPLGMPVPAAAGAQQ
# Sequence of Serine/threonine-protein kinase Nek6 (Homo sapiens) (Q9HC98 whole entry): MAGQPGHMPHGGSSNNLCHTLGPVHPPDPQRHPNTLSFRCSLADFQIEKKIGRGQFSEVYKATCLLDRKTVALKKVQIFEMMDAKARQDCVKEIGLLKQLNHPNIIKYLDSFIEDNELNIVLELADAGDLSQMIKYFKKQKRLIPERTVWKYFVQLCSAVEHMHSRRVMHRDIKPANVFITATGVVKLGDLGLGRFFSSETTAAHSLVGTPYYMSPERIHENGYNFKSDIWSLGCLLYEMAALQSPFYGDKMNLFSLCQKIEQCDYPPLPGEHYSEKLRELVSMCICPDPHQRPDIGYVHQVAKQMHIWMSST
# Sequence of Sphingosine kinase 1 (Homo sapiens) (Q9NYA1 whole entry): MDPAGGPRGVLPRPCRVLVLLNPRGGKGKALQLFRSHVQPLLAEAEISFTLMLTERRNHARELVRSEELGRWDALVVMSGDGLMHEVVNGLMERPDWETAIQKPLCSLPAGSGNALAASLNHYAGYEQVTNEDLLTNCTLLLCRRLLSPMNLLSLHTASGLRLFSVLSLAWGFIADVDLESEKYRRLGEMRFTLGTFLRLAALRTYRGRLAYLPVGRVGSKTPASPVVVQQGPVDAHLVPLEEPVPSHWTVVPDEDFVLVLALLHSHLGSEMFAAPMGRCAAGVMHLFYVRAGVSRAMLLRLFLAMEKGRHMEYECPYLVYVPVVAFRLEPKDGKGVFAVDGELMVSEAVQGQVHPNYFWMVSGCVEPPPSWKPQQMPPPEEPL
smiles,measurement,setting,value
NC(=O)c1cccc(Nc2nccc(Nc3cccc(F)c3)n2)c1,inhibition,[1],0.76%
same,inhibition,[2],0%
same,inhibition,[3],0.34%
same,inhibition,[4],1.61%
same,inhibition,[5],3.67%
same,inhibition,[6],0.56%
same,inhibition,[7],4.67%
same,inhibition,[8],6.25%
same,inhibition,[9],22.3%
same,inhibition,[10],2.08%
same,inhibition,[11],3.29%
same,inhibition,[12],2.58%
same,inhibition,[13],5.37%
same,inhibition,[14],3.22%
same,inhibition,[15],1.09%
same,inhibition,[16],0.35%
same,inhibition,[17],0.89%
same,inhibition,[18],2.07%
same,inhibition,[19],1.47%
same,inhibition,[20],8.72%
